Measurements from the supplement of paper PMC11732987, “Enantioselective OTUD7B fragment discovery through chemoproteomics screening and high-throughput optimisation” (Communications Chemistry, 2025).
Unmarked numbers belong to inactive results.

Assays:
Test in all cases: log2 ratio of Biotin-Ahx-Ub-VS probe labelling (fragment/DMSO); higher = less target engagement (more negative = stronger competition), active = hit call of the paper (q ≤ 0.05, log2 ratio ≤ -1)
Conditions in all cases: compound concentration: 200 uM; treatment time: 3 h
OTUD6B = biological target: T1, OTUD6B (UniProt Q8N6M0)
T1 sequence (whole entry): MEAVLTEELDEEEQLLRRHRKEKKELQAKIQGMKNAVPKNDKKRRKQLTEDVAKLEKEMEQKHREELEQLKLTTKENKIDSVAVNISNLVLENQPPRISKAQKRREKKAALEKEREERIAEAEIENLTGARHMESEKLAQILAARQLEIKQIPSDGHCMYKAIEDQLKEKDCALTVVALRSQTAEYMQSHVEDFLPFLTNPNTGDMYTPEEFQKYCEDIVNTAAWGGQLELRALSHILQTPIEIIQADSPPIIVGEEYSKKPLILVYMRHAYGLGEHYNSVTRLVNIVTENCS
Procedure, shortened: (§1)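 Average log2 ratios of fragment over vehicle were obtained by unpaired t-test from global-median-normalised Spectronaut label-free quantities. Proteins with ≥2 unique peptides were included. HEK293T lysate (495 µg per sample) was treated in triplicate with fragment at 200 µM or vehicle for 3 h, then with Biotin-Ahx-Ub-VS at 0.5 µM final for 1 h, and labelled DUBs were NeutrAvidin-enriched and run by diaPASEF LC-MS/MS.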

OTUD7B = biological target: T2, OTUD7B (UniProt Q6GQQ9)
T2 sequence (whole entry): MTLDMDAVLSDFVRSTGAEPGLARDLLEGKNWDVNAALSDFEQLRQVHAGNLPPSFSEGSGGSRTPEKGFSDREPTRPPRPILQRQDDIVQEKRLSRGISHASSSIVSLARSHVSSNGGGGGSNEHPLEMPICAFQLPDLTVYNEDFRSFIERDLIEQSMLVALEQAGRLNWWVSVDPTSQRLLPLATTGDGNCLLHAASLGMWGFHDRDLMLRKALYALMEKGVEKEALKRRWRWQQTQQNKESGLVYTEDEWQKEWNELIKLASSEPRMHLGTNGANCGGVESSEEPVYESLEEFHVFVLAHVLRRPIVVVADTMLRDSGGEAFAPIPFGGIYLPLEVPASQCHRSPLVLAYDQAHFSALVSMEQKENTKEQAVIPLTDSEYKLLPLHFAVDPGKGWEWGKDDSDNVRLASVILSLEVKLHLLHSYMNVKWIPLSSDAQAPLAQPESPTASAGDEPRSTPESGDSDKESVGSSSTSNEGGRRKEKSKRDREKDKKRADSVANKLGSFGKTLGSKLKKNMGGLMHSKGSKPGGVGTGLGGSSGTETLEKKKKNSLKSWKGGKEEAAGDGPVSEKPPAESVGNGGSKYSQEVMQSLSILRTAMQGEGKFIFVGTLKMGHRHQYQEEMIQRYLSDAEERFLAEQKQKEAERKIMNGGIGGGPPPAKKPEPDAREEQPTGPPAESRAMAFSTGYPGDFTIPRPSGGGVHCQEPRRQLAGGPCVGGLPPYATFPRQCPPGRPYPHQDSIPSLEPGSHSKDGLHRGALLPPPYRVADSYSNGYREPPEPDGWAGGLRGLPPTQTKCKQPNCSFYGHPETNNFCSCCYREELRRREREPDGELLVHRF
Procedure, shortened: as §1

PRPF8 = PRPF8 (UniProt Q6P2Q9)
Procedure, shortened: as §1

PSMD7 = biological target: T3, PSMD7 (UniProt P51665)
T3 sequence (whole entry): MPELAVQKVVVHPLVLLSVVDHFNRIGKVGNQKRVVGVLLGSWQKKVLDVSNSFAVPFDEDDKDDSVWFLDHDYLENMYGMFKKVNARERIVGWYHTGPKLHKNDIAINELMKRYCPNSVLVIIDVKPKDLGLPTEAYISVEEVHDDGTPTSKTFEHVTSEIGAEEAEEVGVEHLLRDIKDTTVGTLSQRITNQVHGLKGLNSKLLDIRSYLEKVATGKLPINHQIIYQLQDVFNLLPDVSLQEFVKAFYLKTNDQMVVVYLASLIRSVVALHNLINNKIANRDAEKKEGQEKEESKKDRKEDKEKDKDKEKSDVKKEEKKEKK
Procedure, shortened: as §1

UCHL1 = UCHL1 (UniProt P09936)
Chain of UCHL1 (P09936 whole entry, looked up): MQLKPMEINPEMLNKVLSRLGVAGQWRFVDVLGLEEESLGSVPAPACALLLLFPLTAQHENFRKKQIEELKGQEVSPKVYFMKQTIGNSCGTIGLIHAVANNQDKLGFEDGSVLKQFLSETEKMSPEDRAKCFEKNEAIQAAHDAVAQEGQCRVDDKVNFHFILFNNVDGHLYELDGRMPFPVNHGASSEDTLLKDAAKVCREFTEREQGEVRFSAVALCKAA
Procedure, shortened: as §1

UCHL3 = biological target: T4, UCHL3 (UniProt P15374)
T4 sequence (whole entry): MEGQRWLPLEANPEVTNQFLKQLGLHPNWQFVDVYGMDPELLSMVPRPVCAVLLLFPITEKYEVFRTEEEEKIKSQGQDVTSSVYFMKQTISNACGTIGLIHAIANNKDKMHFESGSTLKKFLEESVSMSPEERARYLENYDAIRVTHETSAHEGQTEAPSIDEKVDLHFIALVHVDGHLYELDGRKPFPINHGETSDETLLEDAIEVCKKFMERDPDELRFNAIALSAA
Procedure, shortened: as §1

UCHL5 = biological target: T5, UCHL5 (UniProt Q9Y5K5)
T5 sequence (whole entry): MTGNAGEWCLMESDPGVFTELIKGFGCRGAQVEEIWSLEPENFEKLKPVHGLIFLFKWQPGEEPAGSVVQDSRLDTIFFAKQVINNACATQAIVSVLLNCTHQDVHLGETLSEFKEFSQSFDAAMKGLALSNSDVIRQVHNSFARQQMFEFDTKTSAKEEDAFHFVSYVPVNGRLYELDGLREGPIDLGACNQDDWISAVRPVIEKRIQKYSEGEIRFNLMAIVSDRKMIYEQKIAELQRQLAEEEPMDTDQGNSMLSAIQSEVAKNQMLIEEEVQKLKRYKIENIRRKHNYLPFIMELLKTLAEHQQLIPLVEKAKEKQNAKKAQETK
Procedure, shortened: as §1

USP10 = USP10 (UniProt Q14694)
Chain of USP10 (Q14694 whole entry): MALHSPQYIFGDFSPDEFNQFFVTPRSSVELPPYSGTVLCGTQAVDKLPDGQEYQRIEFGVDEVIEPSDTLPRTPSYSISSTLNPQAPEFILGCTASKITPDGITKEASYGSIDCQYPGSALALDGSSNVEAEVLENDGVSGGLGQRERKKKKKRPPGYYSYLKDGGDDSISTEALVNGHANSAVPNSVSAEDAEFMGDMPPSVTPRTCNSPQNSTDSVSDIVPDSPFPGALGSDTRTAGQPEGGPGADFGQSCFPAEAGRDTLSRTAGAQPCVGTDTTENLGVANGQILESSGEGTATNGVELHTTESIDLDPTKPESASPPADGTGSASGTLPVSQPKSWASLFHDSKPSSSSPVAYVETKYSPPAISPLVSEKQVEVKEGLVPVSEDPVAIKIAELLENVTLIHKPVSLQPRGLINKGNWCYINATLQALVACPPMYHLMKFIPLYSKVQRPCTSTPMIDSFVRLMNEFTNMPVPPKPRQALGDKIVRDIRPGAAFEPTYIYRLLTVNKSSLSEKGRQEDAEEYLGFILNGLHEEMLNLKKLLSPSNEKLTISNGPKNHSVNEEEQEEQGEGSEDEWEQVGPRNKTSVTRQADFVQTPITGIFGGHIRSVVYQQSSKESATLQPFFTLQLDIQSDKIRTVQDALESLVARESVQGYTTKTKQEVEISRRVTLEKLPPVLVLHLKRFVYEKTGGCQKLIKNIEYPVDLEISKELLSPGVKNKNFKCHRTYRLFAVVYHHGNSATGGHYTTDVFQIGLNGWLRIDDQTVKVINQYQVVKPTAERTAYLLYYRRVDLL
Procedure, shortened: as §1

USP15 = biological target: T6, USP15 (UniProt Q9Y4E8)
T6 sequence (whole entry): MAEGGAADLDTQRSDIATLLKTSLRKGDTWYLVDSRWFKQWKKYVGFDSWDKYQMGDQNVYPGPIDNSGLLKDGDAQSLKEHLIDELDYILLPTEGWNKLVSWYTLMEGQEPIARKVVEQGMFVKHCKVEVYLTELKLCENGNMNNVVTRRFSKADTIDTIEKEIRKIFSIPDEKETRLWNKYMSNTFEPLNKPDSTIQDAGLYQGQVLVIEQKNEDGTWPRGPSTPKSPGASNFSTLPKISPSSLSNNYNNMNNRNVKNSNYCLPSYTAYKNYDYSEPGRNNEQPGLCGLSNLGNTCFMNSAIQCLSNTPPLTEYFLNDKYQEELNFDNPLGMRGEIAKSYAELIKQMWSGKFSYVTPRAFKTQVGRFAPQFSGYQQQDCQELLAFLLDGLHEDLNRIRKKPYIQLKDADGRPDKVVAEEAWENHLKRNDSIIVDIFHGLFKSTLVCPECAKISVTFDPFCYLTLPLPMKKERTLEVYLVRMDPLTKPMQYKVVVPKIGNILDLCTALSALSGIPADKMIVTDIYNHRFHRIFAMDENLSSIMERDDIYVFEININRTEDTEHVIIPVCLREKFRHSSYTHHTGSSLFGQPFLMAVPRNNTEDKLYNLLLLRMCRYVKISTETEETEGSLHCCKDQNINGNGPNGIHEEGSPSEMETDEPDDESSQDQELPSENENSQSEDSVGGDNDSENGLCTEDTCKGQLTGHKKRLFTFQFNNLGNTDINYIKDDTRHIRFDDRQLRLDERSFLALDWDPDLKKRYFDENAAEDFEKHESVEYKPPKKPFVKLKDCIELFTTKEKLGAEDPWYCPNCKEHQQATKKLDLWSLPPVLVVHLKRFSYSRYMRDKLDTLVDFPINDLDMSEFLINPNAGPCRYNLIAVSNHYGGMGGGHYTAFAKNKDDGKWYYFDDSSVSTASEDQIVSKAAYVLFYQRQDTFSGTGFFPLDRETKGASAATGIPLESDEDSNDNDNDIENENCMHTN
Procedure, shortened: as §1

USP16 = USP16 (UniProt Q9Y5T5)
Chain of USP16 (Q9Y5T5 whole entry, looked up): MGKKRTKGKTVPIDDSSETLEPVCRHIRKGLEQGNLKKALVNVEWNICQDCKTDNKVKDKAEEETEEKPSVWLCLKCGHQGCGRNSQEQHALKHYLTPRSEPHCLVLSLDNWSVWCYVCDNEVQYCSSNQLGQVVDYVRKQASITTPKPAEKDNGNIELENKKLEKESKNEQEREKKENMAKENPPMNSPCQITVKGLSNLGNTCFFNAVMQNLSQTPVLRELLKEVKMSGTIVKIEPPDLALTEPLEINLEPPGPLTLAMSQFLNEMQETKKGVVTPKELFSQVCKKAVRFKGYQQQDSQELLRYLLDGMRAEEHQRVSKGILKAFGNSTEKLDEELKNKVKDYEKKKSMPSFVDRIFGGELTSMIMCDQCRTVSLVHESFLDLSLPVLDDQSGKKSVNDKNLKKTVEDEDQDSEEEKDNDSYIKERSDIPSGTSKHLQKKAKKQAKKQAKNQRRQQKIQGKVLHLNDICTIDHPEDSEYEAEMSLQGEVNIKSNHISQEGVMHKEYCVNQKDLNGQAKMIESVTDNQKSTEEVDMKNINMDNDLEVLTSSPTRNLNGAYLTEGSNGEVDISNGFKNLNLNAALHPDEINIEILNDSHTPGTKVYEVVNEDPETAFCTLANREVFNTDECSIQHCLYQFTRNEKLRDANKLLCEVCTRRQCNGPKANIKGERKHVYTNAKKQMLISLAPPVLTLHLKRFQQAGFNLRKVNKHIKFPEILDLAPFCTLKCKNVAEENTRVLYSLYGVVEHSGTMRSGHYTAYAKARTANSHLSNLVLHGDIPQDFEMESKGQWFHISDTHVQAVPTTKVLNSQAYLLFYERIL
Procedure, shortened: as §1

NS(=O)(=O)c1ccc(Cl)c(NC(=O)CCl)c1
log2 ratio of Biotin-Ahx-Ub-VS probe labelling (OTUD6B): -0.573 | log2 ratio of Biotin-Ahx-Ub-VS probe labelling (OTUD7B): -1.63 (active) | log2 ratio of Biotin-Ahx-Ub-VS probe labelling (PRPF8): -0.153 | log2 ratio of Biotin-Ahx-Ub-VS probe labelling (PSMD7): -0.125 | log2 ratio of Biotin-Ahx-Ub-VS probe labelling (UCHL1): -1.51 (active) | log2 ratio of Biotin-Ahx-Ub-VS probe labelling (UCHL3): 0.209 | log2 ratio of Biotin-Ahx-Ub-VS probe labelling (UCHL5): -0.489 | log2 ratio of Biotin-Ahx-Ub-VS probe labelling (USP10): -0.299 | log2 ratio of Biotin-Ahx-Ub-VS probe labelling (USP15): -0.166 | log2 ratio of Biotin-Ahx-Ub-VS probe labelling (USP16): 0.0198
